Hits are enriched below; roughly 19% of the tested compounds scored in any of these assays.
DT40 TDP1 CPT – growth inhibition of DT40 Tdp1-/-;hTDP1 cells with camptothecin (screen for TDP1 inhibitors) | chicken DT40 Tdp1-/-;hTDP1 cells + 20 nM CPT, ATP luminescence, 48 h | Potency, µM (highest dose often 46.2 µM), inactives show at the top dose activity change, negative = growth inhibition, most hits filed as inhibitors | 420,000 compounds, 12% hits; also: potency is read from the fitted curve at half-maximal effect; nearly all actives have a fitted effect of over 55% in size
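Chicken DT40 Tdp1-/- cells stably complemented with human TDP1 were seeded at 400 cells/well in medium containing 20 nM camptothecin, exposed to pin-transferred compounds, and grown at 37 °C for at least 48 hr. Viability was read as ATP luminescence.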
HT1080 IDH1KD tx – kills HT-1080 cells with IDH1 knockdown; HT-1080 IDH1 knockdown viability, ATP luminescence, 48 h; Potency, µM (titrated, usually from 46.1 µM), without a hit: at the top dose activity, negative = toxicity, most hits filed as cytotoxic; 360,000 compounds, 2% hits; AID 686971;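 also: potency is read from the fitted curve at half-maximal effect; 0% = DMSO wells and -100% = cell-free medium wells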
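Assay cells: HT-1080 with IDH1 knockdown, 750 per well, RPMI/5% FBS. Exposure: 48 h at 37 °C following 2 h pre-incubation. Read: CellTiter-Glo luminescence; fitted concentration-response, curve class assigned.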
HT1080-NT tox – kills 2HG-producing HT-1080-NT fibrosarcoma cells; HT-1080-NT fibrosarcoma viability, CellTiter-Glo ATP luminescence, 48 h; Potency, µM (doses to about 46.1 µM), for inactives: top-dose activity, negative = less viability, most hits filed as cytotoxic; 360,000 compounds, 1.6% hits; AID 686970;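 also: NT is the 2HG producing partner of a matched IDH1 knockdown line; potency is read from the fitted curve at half-maximal effect; 0% = DMSO-treated cells and -100% = media-only wells without cells; nearly all actives have a fitted effect of over 55% in size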
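Compounds were tested in concentration-response format on HT-1080-NT cells for 48 hours at 37 degrees C. Cell viability came from CellTiter-Glo luminescence; curves were classified by r2, response magnitude and activity.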
TDP1 cell noCPT – qHTS for Inhibitors of human tyrosyl-DNA phosphodiesterase 1 (TDP1): qHTS in cells in absence of CPT. DT40 Tdp1-/- hTDP1 cells, no CPT, ATP luminescence, 48 h. Potency, µM (titrated, usually from 46.2 µM), for inactives: top-dose activity change, negative = growth inhibition, actives largely listed as inhibitors. 420,000 compounds, 15% hits; also: potency is read from the fitted curve at half-maximal effect; nearly all actives have a fitted effect of over 55% in size
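Growth of hTDP1-complemented DT40 Tdp1-knockout cells is measured by ATP luminescence after at least 48 hr compound exposure at 37 °C, with DMSO substituting for the 20 nM CPT used in the parallel screen.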
uPA generation – cell surface uPA generation inhibition | cell surface uPA generation assay, qHTS | Potency, µM (series often up to 38.3 µM), without a hit: at the top dose activity change, negative = inhibition, usual class: inhibitors | 330,000 compounds, 0.31% hits; active = well fitted inhibition curve with a large enough effect; inconclusive = small, poorly fitted or top-dose-only effect; inactive = no such curve, though single readings can be large or run the other way; tested in mouse RAW 264.7 cells; also: potency is read from the fitted curve at half-maximal effect; nearly all actives have a fitted effect of over 55% in size
IL-1B inflam inh – inhibitors of inflammasome signaling (IL-1 beta secretion). THP-1 LPS/ATP IL-1B secretion, AlphaLISA, 16 h; hits give low values. activity change, % at 57.5 µM. 360,000 compounds, 4.7% hits. AID 743279; in the data active = activity change below about -50%; inconclusive = mostly about -30% to -49%
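THP-1 cells pretreated 1 hr with compounds (up to 57.5 uM final), then stimulated with LPS (250 ng/mL final) plus ATP (1.25 mM final); secreted IL-1B measured by AlphaLISA after 16 hr, decreased signal indicating inhibition.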
Numbers without * were called inactive; u = inconclusive; x = not tested or not shown; [ ] = remark or other dose. Unless noted, calls follow the shape of the dose curve; as a rule, active = well fitted curve in the direction sought with a large enough effect; inconclusive = small, poorly fitted or top-dose-only effect, or another doubt; inactive = no such curve, though single readings can be large; an effect the other way counts as inactive or inconclusive. Unless noted, % is scaled to controls: 0 for no effect and ±100 for the full control effect.

SMILES	DT40 TDP1 CPT	HT1080 IDH1KD tx	HT1080-NT tox	TDP1 cell noCPT	uPA generation	IL-1B inflam inh
CC(=O)c1cnc(Oc2cc(Cl)ccc2Cl)nc1C	15%	10%	15%	3%	11%	3
Cc1ccc(C(=O)N(C)c2ccc(OCC(=O)N3c4ccc(C)cc4C4CN(C)CCC43)cc2)cc1 (configuration not stated)	u	-13%	-3%	u	-12%	-60*
COc1cccc(NC(=O)/C=C\c2ccc(Cl)cc2)c1	30µM*	x	x	u	x	x
Cc1cccc(N2CCN(C(=O)c3cc(=O)[nH]c4ccccc34)CC2)c1C	u	-3%	7%	-14%	-1%	0
COCCOC(=O)N1CCCCC1c1cc(C(=O)Nc2cccc3c2CCCC3)no1 (configuration not stated)	3.7µM*	9%	u	4.6µM*	x	40
CC(C)=CCN1CCN(CCC2=C(C)CCCC2(C)C)CC1CCO (configuration not stated)	u	0%	-6%	u	-2%	u
COc1ccc(C2=NOC(Cn3nc(-c4ccccc4)cc3C(=O)NCc3ccccc3OC)C2)cc1 (configuration not stated)	12µM*	9%	1%	10µM*	9%	-23
CC(=O)Nc1cccc(-c2nc3ccc(NC(C)=O)cc3[nH]2)c1	9%	-1%	3%	-9%	-6%	10
CC1(C(=O)NS(=O)(=O)c2ccc(Cl)cc2)CCN1C(=O)C/C=C/c1ccccc1 (configuration not stated)	-3%	4%	-13%	-11%	x	32
O=Cc1cn(CCOc2ccccc2)c2ccccc12	-22%	-5%	-2%	u	-11%	7
COc1ccc(-c2nnc(SCC(=O)Nc3ccc(C(C)=O)cc3)nc2-c2ccc(OC)cc2)cc1	12µM*	x	x	10µM*	x	x
CCOC(=O)C1=C(C)NC(=S)NC1c1ccc(OCC(=O)N2CCCCC2)cc1 (configuration not stated)	-3%	-5%	0%	-4%	-6%	-5
Cc1nc(N2CCN(C(=O)c3cccs3)CC2)c2c3c(sc2n1)CCCC3	u	u	-30%	u	-2%	58
OCCN1CCN(c2ncnc3c2sc2nc(N4CCOCC4)c4c(c23)CCC4)CC1	u	9%[9.24 µM]	u	21µM*	-4%	-77*
C=Nc1ccc(/C=C/c2ccnc3ccccc23)cc1	22µM*	x	x	11µM*	x	x
CC(C)c1nc(NCCN2CCOCC2)c(C#N)c2c1COC(C)(C)C2	u	0%	5%	u	2%	-25
O=C(NCC(=O)N1CCc2ccccc2C1)c1ccccc1Cl	6%	21%	21%	0%	5%	7
Cc1ccc(CN2CCSc3ccc(C(=O)NCc4cccnc4)cc32)cc1	23µM*	-5%	-15%	u	1%	0
COc1ccc(OC)c(-c2ccc(O)c(CN3CCc4c([nH]c5ccccc45)C3)c2)c1	-5%[9.04 µM]	x	x	u	x	x
Cc1cc(C)c2c(=O)cc(C(=O)Nc3ccc(S(=O)(=O)N(C)Cc4ccccc4)cc3)oc2c1	5.8µM*	x	x	u	x	x
Cc1ccc(C2=NC3(CCCC3)N=C2SCC(=O)Nc2ccc3c(c2)OCCO3)cc1	u	-2%	1%	-7%	-11%	-94*
CC1CCCCC1NCC(=O)Nc1ccccc1-c1ccccc1 (configuration not stated)	u	-7%	-4%	18µM*	3%	-2
CCn1c(CN2CCN(c3ccc(OC)cc3)CC2)nc2cc(S(=O)(=O)N(C)C)ccc21	21µM*	0%	-6%	u	-4%	42
CCCN(c1c(C)n(C)n(-c2ccccc2)c1=O)S(=O)(=O)c1ccc(C)cc1	-3%	x	x	u	x	x
C#Cc1ccc([C@@H]2C=C(C(=O)N3CCN(Cc4ccc5c(c4)OCO5)CC3)O[C@H](OCCCCO)C2)cc1	u	-5%	7%	u	1%	-20
